According to the supplement of paper PMC11732987, “Enantioselective OTUD7B fragment discovery through chemoproteomics screening and high-throughput optimisation” (Communications Chemistry, 2025):

Assays:
Test in all cases: log2 ratio of Biotin-Ahx-Ub-VS probe labelling (fragment/DMSO); higher = less target engagement (more negative = stronger competition), active = hit call of the paper (q ≤ 0.05, log2 ratio ≤ -1)
Settings in all cases: compound concentration: 200 uM; treatment time: 3 h
USP9X = USP9X (UniProt Q93008)
USP9X, sequence (Q93008 whole entry, the tested form may be a part): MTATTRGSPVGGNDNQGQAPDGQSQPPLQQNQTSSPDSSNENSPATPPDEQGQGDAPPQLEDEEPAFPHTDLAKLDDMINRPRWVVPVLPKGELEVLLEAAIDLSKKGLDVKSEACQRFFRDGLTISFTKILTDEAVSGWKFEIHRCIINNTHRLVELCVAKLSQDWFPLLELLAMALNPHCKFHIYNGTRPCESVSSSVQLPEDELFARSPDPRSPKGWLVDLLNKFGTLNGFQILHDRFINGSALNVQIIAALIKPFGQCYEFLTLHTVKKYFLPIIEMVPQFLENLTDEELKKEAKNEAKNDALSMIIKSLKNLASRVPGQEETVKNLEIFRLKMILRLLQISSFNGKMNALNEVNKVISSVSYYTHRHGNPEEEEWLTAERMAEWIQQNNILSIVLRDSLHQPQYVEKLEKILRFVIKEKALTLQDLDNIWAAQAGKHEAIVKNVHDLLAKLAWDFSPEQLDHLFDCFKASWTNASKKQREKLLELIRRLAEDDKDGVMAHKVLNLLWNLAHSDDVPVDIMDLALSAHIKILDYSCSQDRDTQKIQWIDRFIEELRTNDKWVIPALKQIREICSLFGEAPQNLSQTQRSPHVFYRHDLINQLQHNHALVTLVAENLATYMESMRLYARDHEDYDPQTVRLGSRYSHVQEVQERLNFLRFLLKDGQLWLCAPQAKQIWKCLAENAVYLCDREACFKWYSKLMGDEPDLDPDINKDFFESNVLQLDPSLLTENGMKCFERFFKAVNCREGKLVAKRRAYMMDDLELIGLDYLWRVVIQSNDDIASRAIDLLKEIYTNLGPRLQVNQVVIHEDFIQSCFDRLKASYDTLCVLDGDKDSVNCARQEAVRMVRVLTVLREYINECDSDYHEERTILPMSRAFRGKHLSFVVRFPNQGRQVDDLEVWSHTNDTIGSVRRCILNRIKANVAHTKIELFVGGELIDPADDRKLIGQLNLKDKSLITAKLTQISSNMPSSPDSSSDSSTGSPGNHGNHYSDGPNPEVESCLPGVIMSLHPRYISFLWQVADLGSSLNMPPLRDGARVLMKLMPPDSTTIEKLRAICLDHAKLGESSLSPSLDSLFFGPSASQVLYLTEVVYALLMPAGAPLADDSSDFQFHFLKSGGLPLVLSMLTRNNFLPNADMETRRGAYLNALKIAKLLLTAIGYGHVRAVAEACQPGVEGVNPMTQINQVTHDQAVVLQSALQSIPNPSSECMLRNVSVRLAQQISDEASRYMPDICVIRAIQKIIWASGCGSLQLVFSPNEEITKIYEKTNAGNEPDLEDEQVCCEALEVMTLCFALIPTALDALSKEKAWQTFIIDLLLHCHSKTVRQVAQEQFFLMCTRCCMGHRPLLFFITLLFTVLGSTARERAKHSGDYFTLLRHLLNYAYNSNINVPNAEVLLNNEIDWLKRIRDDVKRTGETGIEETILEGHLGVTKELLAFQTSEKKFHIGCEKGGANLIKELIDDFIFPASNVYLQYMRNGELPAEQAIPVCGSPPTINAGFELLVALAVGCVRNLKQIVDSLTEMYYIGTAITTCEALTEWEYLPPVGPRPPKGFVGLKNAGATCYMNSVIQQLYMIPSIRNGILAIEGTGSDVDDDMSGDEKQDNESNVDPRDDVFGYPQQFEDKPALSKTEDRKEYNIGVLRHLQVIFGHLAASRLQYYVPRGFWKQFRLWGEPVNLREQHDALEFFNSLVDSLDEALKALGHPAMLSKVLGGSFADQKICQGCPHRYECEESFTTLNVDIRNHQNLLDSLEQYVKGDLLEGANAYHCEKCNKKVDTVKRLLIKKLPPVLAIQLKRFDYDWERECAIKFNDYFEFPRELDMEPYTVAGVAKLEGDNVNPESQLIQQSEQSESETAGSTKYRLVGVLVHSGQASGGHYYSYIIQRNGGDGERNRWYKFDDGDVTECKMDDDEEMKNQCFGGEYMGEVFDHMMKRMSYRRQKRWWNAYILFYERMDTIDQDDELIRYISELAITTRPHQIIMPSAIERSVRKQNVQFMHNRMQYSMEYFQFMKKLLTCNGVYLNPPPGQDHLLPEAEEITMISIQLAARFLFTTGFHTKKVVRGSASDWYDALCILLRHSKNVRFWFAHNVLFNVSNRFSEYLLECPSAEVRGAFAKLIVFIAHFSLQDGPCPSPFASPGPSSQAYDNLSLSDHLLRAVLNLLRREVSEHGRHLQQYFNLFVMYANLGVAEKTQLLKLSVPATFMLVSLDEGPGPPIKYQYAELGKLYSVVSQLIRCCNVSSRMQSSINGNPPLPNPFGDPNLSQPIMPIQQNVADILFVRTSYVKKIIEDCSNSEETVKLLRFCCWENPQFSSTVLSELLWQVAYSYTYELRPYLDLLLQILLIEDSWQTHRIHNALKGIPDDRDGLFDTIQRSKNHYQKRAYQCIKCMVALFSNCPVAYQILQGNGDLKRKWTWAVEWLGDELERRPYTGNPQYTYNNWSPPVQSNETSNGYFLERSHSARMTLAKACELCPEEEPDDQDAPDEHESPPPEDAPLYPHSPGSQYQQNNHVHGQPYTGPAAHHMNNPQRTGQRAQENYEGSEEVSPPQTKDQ
Outline: (§1)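 HEK293T lysate (495 µg per sample, in Tris/CHAPS/IGEPAL buffer with protease inhibitors) was treated in triplicate with fragment at 200 µM or with DMSO for 3 h. It was then treated with Biotin-Ahx-Ub-VS (0.5 µM final) for 1 h. Labelled DUBs were NeutrAvidin-enriched, digested with LysC and trypsin, and run by diaPASEF LC-MS/MS. Spectronaut label-free quantities were global-median-normalised. Values are average log2 ratios fragment/DMSO by unpaired t-test, using proteins with ≥2 unique peptides.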

UniProt O00487 = molecular target: UniProt O00487
UniProt O00487, sequence (O00487 whole entry): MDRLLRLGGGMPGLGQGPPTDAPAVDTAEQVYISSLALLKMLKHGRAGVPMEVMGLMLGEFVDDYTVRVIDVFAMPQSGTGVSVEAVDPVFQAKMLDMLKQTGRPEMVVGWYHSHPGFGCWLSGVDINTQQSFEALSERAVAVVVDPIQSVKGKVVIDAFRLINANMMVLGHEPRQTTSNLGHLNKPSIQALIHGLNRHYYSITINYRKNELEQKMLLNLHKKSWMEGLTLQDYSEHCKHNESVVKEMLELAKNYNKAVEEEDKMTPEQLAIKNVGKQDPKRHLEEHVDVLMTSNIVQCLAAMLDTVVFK
Outline: as §1

UniProt O00507 = molecular target: UniProt O00507
Outline: as §1

UniProt P51784 = molecular target: UniProt P51784
UniProt P51784, sequence (P51784 whole entry): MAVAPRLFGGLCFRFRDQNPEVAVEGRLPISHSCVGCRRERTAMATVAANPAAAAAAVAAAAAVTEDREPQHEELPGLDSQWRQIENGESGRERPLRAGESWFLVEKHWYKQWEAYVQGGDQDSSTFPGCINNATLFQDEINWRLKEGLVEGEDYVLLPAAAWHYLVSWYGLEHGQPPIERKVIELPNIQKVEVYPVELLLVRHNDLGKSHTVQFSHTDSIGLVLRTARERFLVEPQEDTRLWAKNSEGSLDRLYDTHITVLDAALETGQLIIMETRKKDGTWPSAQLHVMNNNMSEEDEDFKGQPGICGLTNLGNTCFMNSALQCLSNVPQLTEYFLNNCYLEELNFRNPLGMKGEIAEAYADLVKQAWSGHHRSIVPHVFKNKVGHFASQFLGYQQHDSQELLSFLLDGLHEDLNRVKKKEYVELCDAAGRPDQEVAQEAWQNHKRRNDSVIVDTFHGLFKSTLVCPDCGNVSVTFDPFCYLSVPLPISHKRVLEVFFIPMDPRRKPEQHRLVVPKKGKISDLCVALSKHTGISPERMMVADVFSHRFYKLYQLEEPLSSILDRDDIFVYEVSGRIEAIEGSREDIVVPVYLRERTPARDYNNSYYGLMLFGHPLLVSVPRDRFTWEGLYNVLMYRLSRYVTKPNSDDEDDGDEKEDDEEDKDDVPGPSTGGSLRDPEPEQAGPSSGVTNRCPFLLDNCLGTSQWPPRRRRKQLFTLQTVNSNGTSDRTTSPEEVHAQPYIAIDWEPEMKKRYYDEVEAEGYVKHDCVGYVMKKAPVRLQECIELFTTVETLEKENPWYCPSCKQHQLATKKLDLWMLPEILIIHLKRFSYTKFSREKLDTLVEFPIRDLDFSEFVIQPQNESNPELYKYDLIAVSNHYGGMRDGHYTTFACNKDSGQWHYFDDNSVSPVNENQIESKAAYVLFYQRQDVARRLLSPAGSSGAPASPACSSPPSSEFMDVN
Outline: as §1

UniProt Q5T2D3 = molecular target: T1, UniProt Q5T2D3
T1 sequence (whole entry): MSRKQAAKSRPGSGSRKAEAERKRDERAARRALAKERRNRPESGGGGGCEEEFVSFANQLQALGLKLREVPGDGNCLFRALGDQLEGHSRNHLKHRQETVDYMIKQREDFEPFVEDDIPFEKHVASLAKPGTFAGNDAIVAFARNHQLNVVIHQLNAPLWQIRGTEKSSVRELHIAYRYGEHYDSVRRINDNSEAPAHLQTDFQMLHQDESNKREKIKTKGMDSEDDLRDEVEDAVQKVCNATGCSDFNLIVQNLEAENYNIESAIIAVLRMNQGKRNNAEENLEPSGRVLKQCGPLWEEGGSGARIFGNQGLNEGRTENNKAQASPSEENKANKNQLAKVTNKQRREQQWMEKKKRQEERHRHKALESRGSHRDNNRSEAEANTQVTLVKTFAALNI
Outline: as §1

UniProt Q8TE49 = molecular target: T2, UniProt Q8TE49
T2 sequence (whole entry): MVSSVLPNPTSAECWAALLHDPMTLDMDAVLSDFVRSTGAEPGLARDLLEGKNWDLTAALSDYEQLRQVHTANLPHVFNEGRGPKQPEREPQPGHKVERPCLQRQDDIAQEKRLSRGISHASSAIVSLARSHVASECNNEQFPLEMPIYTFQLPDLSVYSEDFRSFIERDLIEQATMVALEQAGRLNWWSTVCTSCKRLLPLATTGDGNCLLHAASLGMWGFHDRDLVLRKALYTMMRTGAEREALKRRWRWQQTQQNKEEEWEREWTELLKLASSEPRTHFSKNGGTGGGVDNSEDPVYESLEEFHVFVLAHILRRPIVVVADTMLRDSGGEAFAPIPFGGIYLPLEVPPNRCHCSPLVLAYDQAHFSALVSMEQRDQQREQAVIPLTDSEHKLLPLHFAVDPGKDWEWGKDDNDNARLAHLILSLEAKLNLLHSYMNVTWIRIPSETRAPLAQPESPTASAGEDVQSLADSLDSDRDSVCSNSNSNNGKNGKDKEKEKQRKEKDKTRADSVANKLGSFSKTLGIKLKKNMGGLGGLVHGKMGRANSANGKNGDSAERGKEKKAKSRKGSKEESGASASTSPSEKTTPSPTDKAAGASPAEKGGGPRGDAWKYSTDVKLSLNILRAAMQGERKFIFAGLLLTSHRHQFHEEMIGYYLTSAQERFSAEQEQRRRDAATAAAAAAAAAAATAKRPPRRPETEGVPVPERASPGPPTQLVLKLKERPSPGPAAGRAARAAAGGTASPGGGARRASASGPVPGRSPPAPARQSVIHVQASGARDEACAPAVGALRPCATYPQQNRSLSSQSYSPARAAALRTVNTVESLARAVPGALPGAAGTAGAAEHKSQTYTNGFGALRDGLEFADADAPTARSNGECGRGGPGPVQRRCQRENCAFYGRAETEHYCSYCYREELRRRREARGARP
Outline: as §1

UniProt Q9P2H5 = molecular target: T3, UniProt Q9P2H5
T3 sequence (whole entry): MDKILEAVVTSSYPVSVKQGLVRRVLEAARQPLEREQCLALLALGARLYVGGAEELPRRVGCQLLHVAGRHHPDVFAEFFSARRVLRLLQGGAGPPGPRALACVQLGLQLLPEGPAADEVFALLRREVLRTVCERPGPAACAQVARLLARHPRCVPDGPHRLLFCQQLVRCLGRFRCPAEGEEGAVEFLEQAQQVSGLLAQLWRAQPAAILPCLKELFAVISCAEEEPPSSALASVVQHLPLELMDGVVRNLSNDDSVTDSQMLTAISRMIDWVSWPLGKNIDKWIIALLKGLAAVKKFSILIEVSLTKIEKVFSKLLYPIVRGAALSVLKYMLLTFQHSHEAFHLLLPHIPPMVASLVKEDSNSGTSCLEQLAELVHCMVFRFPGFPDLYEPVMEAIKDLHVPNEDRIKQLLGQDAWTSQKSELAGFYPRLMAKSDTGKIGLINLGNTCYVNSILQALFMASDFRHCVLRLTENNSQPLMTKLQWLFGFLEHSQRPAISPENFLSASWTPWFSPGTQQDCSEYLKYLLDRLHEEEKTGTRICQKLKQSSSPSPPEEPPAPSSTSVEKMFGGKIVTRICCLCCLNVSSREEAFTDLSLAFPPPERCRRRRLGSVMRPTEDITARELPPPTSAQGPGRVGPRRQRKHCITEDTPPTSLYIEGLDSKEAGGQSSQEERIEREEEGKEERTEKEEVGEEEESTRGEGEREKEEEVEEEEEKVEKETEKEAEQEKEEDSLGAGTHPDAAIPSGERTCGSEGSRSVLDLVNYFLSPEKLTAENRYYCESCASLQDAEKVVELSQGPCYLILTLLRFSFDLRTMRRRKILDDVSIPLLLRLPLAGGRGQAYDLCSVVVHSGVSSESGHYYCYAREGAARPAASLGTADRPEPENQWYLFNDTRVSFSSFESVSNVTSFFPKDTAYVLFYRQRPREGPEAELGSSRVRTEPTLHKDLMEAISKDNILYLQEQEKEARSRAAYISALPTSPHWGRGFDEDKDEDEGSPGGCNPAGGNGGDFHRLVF
Outline: as §1

UniProt Q9UGI0 = molecular target: T4, UniProt Q9UGI0
T4 sequence (whole entry): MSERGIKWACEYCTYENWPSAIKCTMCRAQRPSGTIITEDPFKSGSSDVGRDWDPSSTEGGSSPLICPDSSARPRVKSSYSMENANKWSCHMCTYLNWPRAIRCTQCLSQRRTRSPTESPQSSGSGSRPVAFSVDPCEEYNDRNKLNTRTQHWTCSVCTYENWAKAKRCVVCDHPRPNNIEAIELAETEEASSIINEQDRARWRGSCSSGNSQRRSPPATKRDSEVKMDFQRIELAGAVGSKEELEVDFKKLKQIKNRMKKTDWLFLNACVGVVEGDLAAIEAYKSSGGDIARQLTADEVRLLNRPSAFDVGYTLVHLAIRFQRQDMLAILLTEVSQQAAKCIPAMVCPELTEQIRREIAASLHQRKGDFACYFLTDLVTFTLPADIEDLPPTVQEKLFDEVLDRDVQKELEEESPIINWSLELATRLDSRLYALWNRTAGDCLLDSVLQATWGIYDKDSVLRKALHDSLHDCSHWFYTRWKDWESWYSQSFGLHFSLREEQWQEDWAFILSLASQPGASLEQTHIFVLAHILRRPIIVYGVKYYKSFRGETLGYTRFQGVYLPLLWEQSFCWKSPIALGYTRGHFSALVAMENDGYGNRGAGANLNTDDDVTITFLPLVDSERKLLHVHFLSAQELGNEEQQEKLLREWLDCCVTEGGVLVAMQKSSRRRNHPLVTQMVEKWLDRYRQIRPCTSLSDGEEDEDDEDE
Outline: as §1

YOD1 = molecular target: T5, YOD1 (UniProt Q5VVQ6)
T5 sequence (whole entry): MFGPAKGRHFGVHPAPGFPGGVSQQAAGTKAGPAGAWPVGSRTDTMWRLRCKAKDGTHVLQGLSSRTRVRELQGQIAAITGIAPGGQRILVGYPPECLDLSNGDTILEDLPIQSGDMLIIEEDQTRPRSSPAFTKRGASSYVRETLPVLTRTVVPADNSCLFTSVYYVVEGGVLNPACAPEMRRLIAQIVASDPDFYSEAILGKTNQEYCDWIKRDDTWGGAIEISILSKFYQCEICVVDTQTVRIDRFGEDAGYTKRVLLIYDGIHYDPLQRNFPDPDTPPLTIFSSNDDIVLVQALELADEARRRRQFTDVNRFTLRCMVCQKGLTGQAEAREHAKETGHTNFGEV
Outline: as §1

Measured: log2 ratio of Biotin-Ahx-Ub-VS probe labelling

COc1ccccc1C(C)NC(=O)CCl (centres undefined)
inactive: USP9X -0.174 | UniProt O00487 0.0235 | UniProt O00507 -0.445 | UniProt P51784 -0.212 | UniProt Q5T2D3 -0.15 | UniProt Q8TE49 -0.696 | UniProt Q9P2H5 -0.277 | UniProt Q9UGI0 -0.788 | YOD1 -0.23
